Reference: PubChem BioAssay
Measured potencies and affinities stand elsewhere. Records with an inconclusive call do not appear. Active and inactive are the calls of the source. Unless noted, how the calls were made is not given here.

Columns and labels:
[1] = RMG-1 ovarian cancer cell viability loss – cherry-pick, dose response (AID 687029;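 active means signal drop whose fitted half-maximal concentration is at most twice the top valid dose, in every test run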;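 further: cells exposed to compound for 96 hours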)
[2] = CMV-driven luciferase expression suppression in HEK293 – cell-based, luminescence, dry powder, counter-screen for Pax8 inhibitor project, dose response (AID 743020;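 active means signal-lowering compounds whose fitted half-maximal concentration is at or below twice the top tested dose in every run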;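 further: HEK293 cells stably expressing the CMV luciferase reporter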)
[3] = general cell-killing toxicity readout – plate reader, dry powder samples, cytotoxicity control for PAX8 inhibitor project, dose response (AID 743021)
[4] = IGROV1 cell killing – plate reader, dry powder samples, PAX8 inhibitor project, dose response (AID 743043);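 further: more negative means fewer viable cells or more cytotoxicity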
[5] = OVCAR-3 cell viability loss – plate reader, dry powder samples, PAX8 inhibitor project, dose response (AID 743044); settings: max activity: at 35 µM, active compounds read low unless noted
[6] = toxicity toward immortalized ovarian surface epithelium – cell-based, plate reader, dry powder samples, cytotoxicity control for PAX8 inhibitor project, dose response (AID 743045);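 further: 0% = neutral control median and -100% = positive control median; more negative values mean more cell killing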
[7] = A2780 cell killing – plate reader, dry powder samples, cytotoxicity control, dose response (AID 743046);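 further: 0% = neutral control wells and -100% = cytotoxic reference compound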
[8] = OVCAR8 cell viability loss – plate reader, dry powder samples, PAX8 project, dose response (AID 743197)
[9] = A549 cell cytotoxicity, dose response, cytotoxicity control, plate reader, cherry-pick, antagonist series (AID 743412);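 further: 0% = neutral control wells and -100% = positive control wells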
[10] = toxicity toward HepG2 liver cells – cell-based, plate reader, cherry-pick, antagonist series, cytotoxicity control, dose response (AID 743416);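 further: 0% = neutral control wells and -100% = positive control wells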
[11] = biological target: Melanocortin receptor 4 (Homo sapiens) (UniProt P32245); assay: blockade of melanocortin 4 receptor signaling – cell-based, plate reader, cherry pick, counter-screen for LGR2 antagonist project, dose response (AID 743444)

Measured: max activity

CSc1nc(-c2ccccc2)nc(C(Cl)Cl)n1
inactive: [1] | [2] | [3]

Cc1ccc2nc(NNC(=O)c3ccc(S(=O)(=O)N4CCc5ccccc5C4)cc3)sc2c1
inactive: [1] | [2] | [3]

O=C1[C@@H]2Cc3c([nH]c4ccccc34)C(c3cccc(Br)c3)N2C(=O)CN1C1CCN(Cc2ccccc2)CC1 (some centres undefined)
inactive: [1] | [2] | [3]

Cc1cc(C)n(-c2nc(NCCN(C)C)c3c4c(sc3n2)CCCC4)n1
inactive: [1] | [2] | [3]

Cc1ccc(NC(=O)/C=C/c2ccc([N+](=O)[O-])s2)c(C)c1
inactive: [1] | [2] | [3]

CN(N=Nc1nc[nH]c1C(N)=O)C1CCCCC1
inactive: [1] | [2] | [3]

COc1ccc(/C=C2\CN(Cc3ccccc3)C/C(=C\c3ccc(OC)c(O)c3)C2=O)cc1O
inactive: [1] | [2] | [3]

O=C(Nc1cccc(Cl)c1)Nc1nnc(CSCCOc2ccc(Cl)cc2)s1
inactive: [1] | [2] | [3] | [4]

COc1ccc(CN(C)C[C@H]2OCCCC[C@H](C)Oc3ccc(NC(=O)Nc4ccc(C(F)(F)F)cc4)cc3C(=O)N([C@H](C)CO)C[C@@H]2C)cc1
inactive: [1] | [2] | [3] | [4] | [5] -28.6% [at 8 µM, active compounds read low] | [6] | [7] | [8]

C[C@@H]1CN([C@@H](C)CO)S(=O)(=O)c2ccc(C#Cc3ccc(F)cc3)cc2O[C@@H]1CN(C)C(=O)NC1CCCCC1
inactive: [1] | [2] | [3] | [4] | [5] 23.4% [at 1 µM, active compounds read low] | [6] | [7] | [8]

CC(=O)c1sc(NC(=O)CCS(=O)(=O)c2ccc(Cl)cc2)nc1C
inactive: [1] | [2] | [3]

COc1ccc(-c2ccc3c(c2)[C@@H]2[C@@H](CCN2C(=O)NC2CCCCC2)[C@H](CO)N3C)cc1
inactive: [1] | [2] | [3] | [4]

CN1CCN(c2ccc(S(=O)(=O)N3CCCCC3)cc2NC(=O)/C=C/c2ccc(Cl)c([N+](=O)[O-])c2)CC1
inactive: [1] | [2] | [3]

COc1ccc(CN(C)C[C@H]2Oc3ccc(NC(=O)Nc4ccc5c(c4)OCO5)cc3CC(=O)N([C@H](C)CO)C[C@H]2C)cc1
inactive: [1] | [2] | [3] | [4] | [5] -9.48% [at 18 µM, active compounds read low] | [6] | [7] | [8]

Cn1nnnc1Sc1ncnc2scc(-c3ccccc3Cl)c12
inactive: [1] | [2] | [3]

O=C(Cn1ncc(Cl)c(Cl)c1=O)NC(=O)NC1CCCCC1
inactive: [1] | [2] | [3]

C[C@@H]1CCCCO[C@H](CN(C)C(=O)Cc2ccccc2)[C@@H](C)CN([C@@H](C)CO)C(=O)c2cc(NC(=O)Nc3ccc(C(F)(F)F)cc3)ccc2O1
inactive: [1] | [2] | [3] | [4] | [6]

Cc1ccc(S(=O)(=O)Nc2ccc3c(c2)C(=O)N([C@H](C)CO)C[C@@H](C)[C@H](CN(C)Cc2ccc(C(F)(F)F)cc2)OCCCC[C@@H](C)O3)cc1
inactive: [1] | [2] | [3] | [4] | [5] 6.08% [at 0.5 µM, active compounds read low] | [6] | [7] | [8]

C[C@H](CO)N1C[C@H](C)[C@@H](CN(C)CC2CCCCC2)Oc2c(NC(=O)CCCCCC(=O)Nc3ccccc3N)cccc2C1=O
inactive: [1] | [2] | [3] | [4] | [5] 16% [at 1 µM, active compounds read low] | [6] | [7]

C[C@@H]1CN([C@@H](C)CO)C(=O)c2cc(NC(=O)Nc3ccc(C(F)(F)F)cc3)ccc2O[C@@H](C)CCCCO[C@@H]1CN(C)CC1CCCCC1
inactive: [1] | [2] | [3] | [4] | [5] 15.9% | [6] | [7] | [8]

Cc1ccc(S(=O)(=O)Nc2cccc3c2O[C@@H](CN(C)Cc2ccc(Oc4ccccc4)cc2)[C@@H](C)CN([C@H](C)CO)C3=O)cc1
inactive: [1] | [2] | [3] | [4] | [5] 15.8% [at 1 µM, active compounds read low] | [6] | [7] | [8]

COc1cccc(S(=O)(=O)N(C)C[C@@H]2OCc3ccccc3-c3c(n(C)c4ccccc34)C(=O)N([C@H](C)CO)C[C@@H]2C)c1
inactive: [1] | [2] | [3] | [4] | [5] -14.8% | [6]

CCCCCCCn1c2c(c(=N)c3c1CCC3)CCCC2
inactive: [1] | [2] | [3]

C[C@H](CO)N1C[C@H](C)[C@H](CN(C)Cc2ccc(-c3ccccc3)cc2)Oc2ccc(NS(=O)(=O)c3ccc(F)cc3)cc2CC1=O
inactive: [1] | [2] | [3] | [4] | [5] -42.4% | [6] | [7]

C=CCC[C@@H](Cc1ccc(F)cc1)C(=O)OC[C@@H](Cc1c[nH]c2ccccc12)NC(=O)[C@H](CC=C)CC(=O)N(CCO)Cc1ccccc1
inactive: [1] | [2] | [3]

O=C(Nc1ccc(C(F)(F)F)cc1)Nc1ccc2c(c1)[C@H]1C[C@H](CC(=O)N3CCc4ccccc4C3)O[C@H](CO)[C@H]1O2
inactive: [1] | [2] | [3] | [4] | [5] 20.8% [at 0.5 µM, active compounds read low] | [6] | [8]

O=C1/C(=C/c2ccccc2)SC(=S)N1CC(=O)N1CCCCC1c1cccnc1 (centres undefined)
inactive: [1] | [2] | [3] | [4] | [5] | [6] | [7]

C[C@@H]1CN([C@H](C)CO)C(=O)c2cc(NC(=O)Nc3ccc(C(F)(F)F)cc3)ccc2O[C@@H](C)CCCCO[C@H]1CN(C)Cc1ccccc1
inactive: [1] | [2] | [3] | [4] | [5] 12% [at 30 µM, active compounds read low] | [6] | [7] | [8]

Cc1ccc(S(=O)(=O)Nc2ccc3c(c2)C(=O)N([C@@H](C)CO)C[C@@H](C)[C@@H](CN(C)S(=O)(=O)c2ccc(Cl)cc2)OCCCC[C@@H](C)O3)cc1
inactive: [1] | [2] | [3] | [4] | [5] -15% | [6] | [8]

CN1CC(=O)N2C(c3ccc(Cl)cc3)c3[nH]c4ccccc4c3C[C@H]2C1=O (some centres undefined)
inactive: [1] | [2] | [3]

COc1ccc(S(=O)(=O)Nc2ccc3c(c2)C(=O)N([C@H](C)CO)C[C@@H](C)[C@H](CN(C)C(=O)Nc2ccc(C(F)(F)F)cc2)OCCCC[C@H](C)O3)cc1
inactive: [1] | [2] | [3] | [4] | [5] -37.1% | [6] | [8]

C[C@H](CO)N1C[C@H](C)[C@@H](CN(C)Cc2ccc(Cl)c(Cl)c2)Oc2ccc(NC(=O)Nc3ccc(F)cc3)cc2CC1=O
inactive: [1] | [2] | [3] | [4] | [5] -44% | [6]

CCC(=O)N1CCN(c2ccc(NC(=O)c3ccc([N+](=O)[O-])o3)cc2)CC1
inactive: [1] | [2] | [3]

COc1ccc(S(=O)(=O)Nc2ccc3c(c2)C(=O)N([C@H](C)CO)C[C@H](C)[C@@H](CN(C)Cc2ccc(Cl)c(Cl)c2)OCCCC[C@@H](C)O3)cc1
inactive: [1] | [2] | [3] | [4] | [5] -37.4% [at 8 µM, active compounds read low] | [6] | [7] | [8]

Cc1cc(C(=O)Nc2cccc3c2O[C@H](CN(C)Cc2ccc(Oc4ccccc4)cc2)[C@@H](C)CN([C@H](C)CO)C3=O)n(C)n1
inactive: [1] | [2] | [3] | [4] | [5] -26.8% [at 16 µM, active compounds read low] | [6] | [7]

BrC(=C\c1ccccc1)/C=N/n1cnnc1
inactive: [1] | [2] | [3]

O=S(=O)(c1ccccc1)N1CCCCN2[C@H](CO)[C@H](c3ccc(-c4ccccc4F)cc3)[C@H]2C1
inactive: [1] | [2] | [3] | [4] | [5] -5.95% | [6] | [7]

C[C@@H]1CCCCO[C@@H](CN(C)Cc2ccc(C(F)(F)F)cc2)[C@H](C)CN([C@H](C)CO)C(=O)c2cc(NS(=O)(=O)c3cccs3)ccc2O1
inactive: [1] | [2] | [3] | [4] | [5] -15.8% | [6] | [7] | [8]

COc1ccc(S(=O)(=O)Nc2ccc3c(c2)C(=O)N([C@H](C)CO)C[C@H](C)[C@@H](CN(C)Cc2ccc(C(F)(F)F)cc2)OCCCC[C@H](C)O3)cc1
inactive: [1] | [2] | [3] | [4] | [5] -20.9% [at 0.5 µM, active compounds read low] | [6] | [7] | [8]

C[C@@H]1CCCCO[C@@H](CN(C)Cc2ccc(Cl)c(Cl)c2)[C@H](C)CN([C@H](C)CO)C(=O)c2cc(NC(=O)Nc3ccc(C(F)(F)F)cc3)ccc2O1
inactive: [1] | [2] | [3] | [4] | [5] 52.8% [at 0.26 µM, active compounds read low] | [6] | [7] | [8]

CCOC(=O)/C=C/C(=O)Nc1cc(S(=O)(=O)Nc2ccc(OC)cc2)ccc1N1CCOCC1
inactive: [1] | [2] | [3]

C[C@H]1CN([C@@H](C)CO)C(=O)Cc2cc(NC(=O)C3CC3)ccc2O[C@@H]1CN(C)Cc1ccc(-c2ccccc2)cc1
inactive: [1] | [2] | [3] | [4] | [6]

COc1ccc(S(=O)(=O)Nc2ccc3c(c2)CC(=O)N([C@H](C)CO)C[C@H](C)[C@@H](CN(C)Cc2ccc(Cl)c(Cl)c2)O3)cc1
inactive: [1] | [2] | [3] | [4] | [5] 16.2% [at 16 µM, active compounds read low] | [6] | [7] | [8]

Oc1ccc(C[C@H]2CN([C@@H](Cc3ccc(O)cc3)CN3CCC[C@@H]3CN3C(=S)NC[C@@H]3Cc3ccccc3)C(=S)N2CC2CCCCCC2)cc1
inactive: [1] | [2] | [3]

Cc1nc(SCC(=O)Nc2nc3ccccc3s2)c(C#N)c(C)c1C
inactive: [9]

O=C(/C=C/c1ccccc1)Nc1cccc(C(=O)O)c1
inactive: [9]

CC(=O)Nc1ccc(S(=O)(=O)c2ccnc3cc(Cl)ccc23)cc1
inactive: [10] | [11]

Cc1cccc(/C=C(\c2nc3ccccc3[nH]2)S(=O)(=O)c2ccccc2)c1
inactive: [1] | [3]

O=C(NC(Nc1nc2ccc([N+](=O)[O-])cc2s1)(C(F)(F)F)C(F)(F)F)c1ccccc1Cl
inactive: [1] | [3]

CC(=NNc1cc(C)c2ccccc2n1)c1ccccn1
inactive: [1] | [3]

Cc1ccc(S(=O)(=O)N2CCCCC2)cc1NC(=O)Cn1ncc(Cl)c(Cl)c1=O
inactive: [1] | [3]

CC(=O)Nc1ccc(Sc2ccc([N+](=O)[O-])o2)cc1
inactive: [1] | [3]

COc1ccc(-c2csc(NC(=O)c3ccccc3NS(=O)(=O)c3ccc(F)c(F)c3)n2)cc1
inactive: [1] | [3]

COc1ccc(-c2cnc3c(NC=O)cc(-c4ccccc4OC)cn23)cc1OC
inactive: [1] | [3]

Oc1c(Cl)cc(CN2CCOCC2)c2cccnc12
inactive: [1] | [3]

Cc1cc(O)c(C(C)C)cc1C1(c2cc(C(C)C)c(O)cc2C)OC(=O)c2ccccc21
inactive: [1] | [3]

O=C(CCl)Nc1cc2[nH]c(=O)[nH]c2cc1Br
inactive: [1] | [3]

COc1cc2c(c(OC)c1OC)-c1ccc(SC)c(=O)cc1C(NC(=O)C(F)(F)F)CC2 (centres undefined)
inactive: [1] | [3]

Cc1cc(C)c2nc(SCC(=O)N3CC(=O)Nc4ccccc43)c(C#N)cc2c1
inactive: [1] | [3]
